Compound activity deposited in PubChem BioAssay by National Center for Advancing Translational Sciences (NCATS).
A selection: hits, their analogues and other compounds. The true share with any hit is near 12%.
CHX counter – Cycloheximide Counterscreen for Small Molecule Inhibitors of Shiga Toxin; cell reporter, cycloheximide protein synthesis inhibition counterscreen; max response, %; 300,000 compounds, 12% hits; AID 2314, 2010; in the data active = max response mostly above about 13%, no sharp cut-off; inactive = mostly below about 14%; note: read at 38.3 µM for the half of the compounds with a filed dose; 0% is about no effect
Shiga toxin inh – A qHTS for Small Molecule Inhibitors of Shiga Toxin | Vero cells, Shiga toxin protein synthesis inhibition reporter | inhibition, % at 38.7 µM | 290,000 compounds, 9.2% hits | AID 2315, 2010; in the data active = inhibition mostly above about 28%, no sharp cut-off; inactive = mostly below about 43%; note: 0% is about no effect
LASV entry inh – qHTS for Inhibitors of binding or entry into cells for Lassa Virus; Potency, µM (top dose mostly 37.9 µM), for inactives: top-dose activity change, negative = inhibition, actives largely listed as inhibitors; 300,000 compounds, 1.2% hits; Lassa virus pseudotype entry inhibition, cell reporter; calls by dose curve; tested in HEK293 cells; note: potency is the fitted concentration of half-maximal effect; % is set by controls: 0 for no effect and ±100 for the full control effect; nearly all actives have a fitted effect of over 50% in size
Marburg entry inh – qHTS for inhibitors of binding or entry into cells for Marburg Virus | 300,000 compounds, 1.8% hits | Potency, µM (series often up to 37.8 µM), inactives show top-dose activity change, negative = inhibition, usual class: inhibitors | Marburg virus pseudotyped entry inhibition, cell reporter; calls by dose curve; tested in HEK293 cells; note: potency is the fitted concentration of half-maximal effect; % is set by controls: 0 for no effect and ±100 for the full control effect
Numbers without * were called inactive; ? = inconclusive; . = no result shown; [ ] = dose if it differs, or a comment.

SMILES	CHX counter	Shiga toxin inh	LASV entry inh	Marburg entry inh
O=C(Nc1ccc2oc(-c3ccccc3Cl)nc2c1)c1ncn[nH]1	43*	113*	-15%	?
CN(C)CCCNC(=S)N(CCO)Cc1cc2cc3c(cc2[nH]c1=O)OCO3	2	.	.	.
C/C(=N\NC(=O)c1ccncc1)C12CC3CC(CC(C3)C1)C2	10	11	-5%	6%
CCOc1ccc(NC(=O)NC2CCCc3ccccc32)cc1 (configuration not stated)	5	7	.	.
CSc1ccccc1C(=O)Nc1ccc2c(c1)OCO2	23*	26*	11%[46.1 µM]	11%[46.1 µM]
Cc1c(C(=O)N/N=C/c2cccs2)nnn1-c1nonc1N	6	52*	?	?
O=c1[nH]c2ccc(NCc3ccc(F)cc3)cc2[nH]1	13*	41*	.	.
CSc1ccc(CNCC(O)c2ccccc2)cc1 (configuration not stated)	22*	16	18%[46.1 µM]	15%[46.1 µM]
COc1ccccc1/C=N/N(C(C)=O)c1nc(-c2ccc(F)cc2)cs1	30*	41	?	?
CCc1ccc(OCC(=O)N2CCc3ccccc32)cc1	35*	96*	-10%[46.1 µM]	?
COC(=O)c1ccc(COc2ccc3c(c2)CCC3)o1	54*	117*	?	?
O=C1C(Cl)=C(NCCN2CCOCC2)C(=O)c2ccccc21	32*	63*	?	?
CC(C)NS(=O)(=O)c1ccc(CCC(=O)Nc2ccc3c(c2)OCO3)cc1	-4	-10	-15%	11%
Nc1ccc(CCc2nc3ccccc3o2)cc1	28*	64	?	?
CC(C)(C)SCCNC(=O)c1ccc(Cl)c([N+](=O)[O-])c1	27*	98*	5%	?
CN(Cc1ccccc1)c1nc(N)c([N+](=O)[O-])c(NCc2ccccc2)n1	-3	-7	?	?
COC(=O)C/C=C\[C@H](C)[C@@H](OCc1ccccc1Br)C(C)C	.	.	.	14%[14.2 µM]
Cc1nn(C)c(C(=O)Nc2cccc(CN3CCOCC3)c2)c1Br	-2	-4	?	12%
CC(C)C(=O)Nc1cccc(C(=O)Nc2nccs2)c1	15*	38	-1%	?
Cc1ccc(CC(=O)NCC2CCCCC2)cc1	26*	71*	.	.
Cc1cc(S(=O)(=O)NC2CC(C)(C)NC(C)(C)C2)c(Cl)cc1Cl	-2	.	-26%	?
Cc1nnc(SCC(=O)Nc2sccc2C#N)s1	14	-16	22%[46.1 µM]	?
CCn1cnc2cc(NCc3cccs3)ccc21	31*	188*	-5%[46.1 µM]	?
O=C(Nc1ccccc1)C1=C[C@@H](c2ccc(Br)cc2)C[C@@H](OCCCCO)O1	52*	86*	.	.
CCCCCCCCCCOC(=O)Cn1c(COc2ccccc2C)[n+](C)c2ccccc21	-3	-6	8.9µM*	25µM*
SMILES	CHX counter	Shiga toxin inh	LASV entry inh	Marburg entry inh
O=C(O)c1ccc(CSc2nc3ccccc3c(=O)n2-c2ccccc2)cc1	-3	-11	.	.
O=C(c1cccs1)c1cn(CC(=O)N2CCc3ccccc3C2)c2ccccc12	48*	5	-26%	?
O=C(Cc1ccc([N+](=O)[O-])cc1)c1c(O)cc(O)cc1O	16*	19	.	.
Cn1c(C(=O)NCC2CCCO2)cc2c(=O)[nH]c3ccccc3c21 (configuration not stated)	5	9	-3%	16%
COc1ccc(/C=C/C(=O)c2ccccc2)cc1Cn1nnc2ccccc21	27*	27*	-22%	?
CCOc1cc(-c2cc(N)n[nH]2)cc(OCC)c1OCC	-3	0	.	.
CCOC(=O)c1[nH]ncc1CN1CCN(Cc2ccc(C)cc2)C(CCO)C1 (configuration not stated)	-2	-9	-9%	1%[46.1 µM]
Clc1ccccc1C(c1ccccc1)(c1ccccc1)n1ccnc1	-3	-23	6.5µM*	16µM*
Cc1cc(N2C(=O)C(O)=C(C(=O)c3ccc(C)o3)C2c2ccc([N+](=O)[O-])cc2)no1 (configuration not stated)	-1	6	.	.
CC(=O)c1c(C)oc2c1C(=O)c1ccccc1C2=O	-3	23	-11%	-2%
COc1ccc(F)cc1CSc1nnnn1-c1ccc(O)cc1	-6	-9	?	?
COc1ccc(N2CCN(C(=O)c3ccc4ccccc4n3)CC2)cc1	-2	-6	-18%	-7%[46.1 µM]
COc1cc(/C=C/c2noc(-c3ccccc3O)n2)ccc1OC(C)=O	15*	42*	.	.
COC(=O)c1ccc(CN2C(=O)NC(Cc3c[nH]c4ccccc34)C2=O)cc1 (configuration not stated)	37*	118*	3%	?
C[C@@H](C(=O)O)c1ccc(C[C@@H]2CCCC2=O)cc1	.	.	.	22%
CCC(=O)OC1=CN(Cc2ccccc2)S(=O)(=O)c2ccccc21	.	.	-8%[46.1 µM]	5%[46.1 µM]
COC(=O)c1ccc(COc2ccc(C(C)(C)C)cc2)o1	90*	145*	.	.
Oc1ccc(Nc2nc(-c3ccc(Cl)cc3)cs2)cc1	47*	110*	.	.
Cc1cccc(CNC(=O)c2oc3c(c2C)-c2nn(Cc4ccccc4Cl)cc2CC3)c1	.	.	4%[46.1 µM]	.
Cc1cc(C)n(-c2nc(NCCO)c3c4c(sc3n2)CCCC4)n1	24*	26	?	?
COc1cc(-c2nc3ccccn3c2NCC2CCCO2)ccc1O (configuration not stated)	-3	14	-18%	5%
C/C(=N\OC(=O)c1ccccc1)c1cc(-c2ccc(Cl)cc2)no1	0	30	15%	17%
NC(=O)c1ccc(NC(=O)COC(=O)c2ccc3ccccc3n2)cc1	.	.	0%[46.1 µM]	18%[46.1 µM]
Cc1ccc(C(=O)N/C(=C/c2ccco2)C(=O)Nc2cccc(C(=O)O)c2)cc1	22*	28	.	.
O=C(Nc1ccc(Cl)c([N+](=O)[O-])c1)c1ccc(NCCCN2CCOCC2)c([N+](=O)[O-])c1	7	-5	-2%	6.5µM*
SMILES	CHX counter	Shiga toxin inh	LASV entry inh	Marburg entry inh
CNC(=O)c1ccsc1NC(=O)c1sc2ccccc2c1Cl	22*	27	2%	?
Cc1cccc(N2CCN(CCCNC(=O)C3CCCN(c4ncnc5c4nc4n5CCCCC4)C3)CC2C)c1 (configuration not stated)	-4	-10	?	11µM*
CC(=O)N1CC(C)Sc2ccc(S(=O)(=O)NCCc3ccccc3)cc21 (configuration not stated)	32*	56*	.	.
CN(C(=O)CCc1ccccc1)c1nnc(-c2ccncc2)s1	-5	8	?	6%[46.1 µM]
Cc1cccc(NC(=O)Nc2ccc([N+](=O)[O-])cc2)n1	15	19	.	.
c1ccc(CN2CCC(Nc3nc(-c4cccnc4)nc4ccccc34)CC2)cc1	-2	13	?	10µM*
Cc1ccc(NC(=O)c2ccccc2Br)cc1S(=O)(=O)N(C)C	13	41	10%	?
O=C(c1ccc(-c2ccc(Cl)cc2Cl)o1)N1CCOCC1	42*	80*	.	.
COc1ccc2nc(NC(=O)CSC3=NCCS3)sc2c1	32*	55	-1%	?
CCNC(=S)N1CCN(C(=O)C(Cc2ccccc2)NC(C)=O)CC1 (configuration not stated)	4	21	.	.
Cc1cc(C(=O)COc2ncnc3sccc23)c(C)n1C	31*	134*	?	?
